# Bioassay records: PubChem BioAssay, National Center for Advancing Translational Sciences (NCATS)
# In the library only some 11% were active in any assay of this set; here they are far more common.
# HPGD inh: qHTS Assay for Inhibitors of HPGD (15-Hydroxyprostaglandin Dehydrogenase). 15-hydroxyprostaglandin dehydrogenase [NAD(+)] (Homo sapiens), P15428. actives 4.3% (n = 150,000). Potency, µM, for the others: top-dose activity change, negative = inhibition, hits mostly inhibitors. AID 894, 2007. purified HPGD, NADH fluorescence kinetic, PGE2 substrate; active means well fitted inhibition curve with a large enough effect, not every such curve was filed as active; inconclusive means small, poorly fitted or top-dose-only effect, or another doubt; inactive means no such curve, though single readings can be large or run the other way; further: potency means the concentration at half of the fitted maximal effect; on the % scale 0 is the no-effect control and ±100 the full control effect
# Target sequence (P15428 whole entry, looked up): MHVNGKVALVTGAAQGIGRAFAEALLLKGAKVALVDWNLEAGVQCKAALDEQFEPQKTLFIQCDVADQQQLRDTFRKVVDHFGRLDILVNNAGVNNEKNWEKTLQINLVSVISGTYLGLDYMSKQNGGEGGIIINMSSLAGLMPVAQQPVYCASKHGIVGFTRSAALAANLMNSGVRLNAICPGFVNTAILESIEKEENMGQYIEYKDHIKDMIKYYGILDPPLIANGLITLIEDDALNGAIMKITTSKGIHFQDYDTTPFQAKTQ
#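 20 nM HPGD preincubated 15 min at room temperature with compound in 50 mM Tris-HCl pH 8, 0.01% Tween 20. Started with 1 mM NAD+ and 30 uM prostaglandin E2; NADH fluorescence (360/450 nm) read 5 times over 30-s intervals, last minus first.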
# CBFb-RUNX1 inh: qHTS Assay for Compounds Blocking the Interaction Between CBF-beta and RUNX1 for the Treatment of Acute Myeloid Leukemia | Runt-related transcription factor 1 (Homo sapiens) + Core-binding factor subunit beta … | AlphaScreen CBFb-His/RUNX1-biotin binding, biochemical | Potency, µM (titrated, usually from 59.8 µM), inactives show at the highest dose activity, negative = inhibition, hits mostly inhibitors | 230,000 tested, under 10 active | AID 1477, 2009; further: % of control where 0% means no effect
#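 CBF-beta (His) and RUNX1 (biotin), 30 nM each; 20 min preassociation; + compound, 15 min; + beads 50 ng each (Ni, streptavidin), 90 min; RT; AlphaScreen read.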
# HTT ATP protect: qHTS Multiplex Assay to Identify Dual Action Probes in a Cell Model of Huntington: Cytoprotection (ATP); PC12 HTT-Q103 induced, cytoprotection, ATP luminescence, 40 h; Potency, µM (titrated, usually from 56.4 µM), for the others: cytoprotection (ATP increase), actives largely listed as activators; actives 0.14% (n = 230,000); AID 1471, 2008; further: potency means the concentration at half of the fitted maximal effect; % of control where 0% means no effect; nearly all actives have a fitted effect of over 45% in size
#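 Compounds were screened for protection of PC12 cells against cell death after tebufenozide induction (100 nM final) of mutant Huntingtin exon 1 (Q103) fused to GFP.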
# ALDH1A1 block: qHTS Assay for Inhibitors of Aldehyde Dehydrogenase 1 (ALDH1A1). actives 7.3% (n = 220,000). Purified ALDH1A1, NADH fluorescence, propionaldehyde substrate. Potency, µM (series often up to 75.3 µM), for inactives: at the top dose activity, negative = inhibition, most hits filed as inhibitors. Aldehyde dehydrogenase 1A1 (Homo sapiens), P00352. AID 1030, 2008; active means well fitted inhibition curve with a large enough effect, not every such curve was filed as active; inconclusive means small, poorly fitted or top-dose-only effect, or another doubt; inactive means no such curve, though single readings can be large or run the other way;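 further: potency means the concentration at half of the fitted maximal effect; plate controls were no enzyme wells and a reference inhibitor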
# PNC assembly inh: High Content Assay for Compounds that inhibit the Assembly of the Perinucleolar Compartment. AID 2417, 2010. PC3M PTB-GFP, PNC prevalence imaging, 16 h; hits give low values. actives 3.1% (n = 140,000). activity change (PNC), negative = inhibition, % at 10 µM;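 active means readout at or below -70, meaning at least 70% loss of cells showing the perinucleolar compartment, a nuclear body marking cancer cells; inconclusive means readout between -30 and a set limit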;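 further: plate controls were DMSO wells for no effect and camptothecin positive control wells for full effect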
#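 Compounds are pinned in duplicate onto adhered PC3M cells stably expressing GFP-tagged PTB and incubated 16 h at 37 C. Cells are then fixed, nuclei stained with Hoechst, and PNC-positive cells counted.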
# HTT aggregate: qHTS Multiplex Assay to Identify Dual Action Probes in a Cell Model of Huntington: Aggregate Formation (GFP). PC12 HttQ103-GFP aggregates, Acumen cytometry, 40 h. Potency, µM (top dose mostly 46.1 µM), inactives show top-dose activity change, negative = inhibition, actives largely listed as inhibitors. actives 1.1% (n = 220,000). AID 1688, 2009; further: potency means the concentration at half of the fitted maximal effect; on the % scale 0 is the no-effect control and ±100 the full control effect; nearly all actives have a fitted effect of over 60% in size
#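 Using laser scanning cytometry, GFP-positive aggregates were counted after lysis of PC12 cells induced with 100 nM tebufenozide to express HTT exon 1 Q103–GFP. Compounds were tested in titration.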
# * hit, by the source's call; ? = inconclusive; nt = no result given; [ ] = dose if it differs, or a comment. Unless noted, the call rests on the fitted dose curve; in most records, active means well fitted curve in the direction sought with a large enough effect; inconclusive means small, poorly fitted or top-dose-only effect, or another doubt; inactive means no such curve, though single readings can be large; an effect the other way counts as inactive or inconclusive.
SMILES,HPGD inh,CBFb-RUNX1 inh,HTT ATP protect,ALDH1A1 block,PNC assembly inh,HTT aggregate
CCC(=O)Nc1cccc(NC(=O)CSc2nnc(-c3ccc(NS(C)(=O)=O)cc3)n2CC)c1,-14.8%,-0.3%,3.8%,-1.3%,13.0,7.8%
CCOC(=O)c1ccc(NC(=O)CC2SC(=NC)N(C)C2=O)cc1 (configuration not stated),-9.1%,12.0%,-1.6%,12.6µM*,?,-9.1%
COC(=O)/C=c1\sc2ncnn2c1=O,?,3.6%,-16.0%[10 µM],?,-81.0*,?
Cc1ccccc1-n1nnnc1SC1CCOC1=O (configuration not stated),-11.5%,-4.6%,15.8%[10 µM],11.2µM*,-19.1,4.2%
O=C1N=c2ccccc2=C1c1c(O)n(-c2cccc(F)c2)[nH]c1=O,5.62µM*,-17.6%,nt,25.1µM*,41.1,7.2%
COC(=O)[C@@]1(Cc2ccccc2)C=C[C@@H](C)N1C(C)=O,-8.8%,-3.8%,-32.6%,?,nt,nt
COc1ccccc1OCCC(=O)OCC(=O)c1[nH]c(C)c(C(C)=O)c1C,nt,4.2%,11.4%[10 µM],25.1µM*,nt,-15.3%
COc1cc2c(cc1OC)C1N(CC2)C(=O)CCC12C(=O)CCCC2=O (configuration not stated),?,-7.3%,-1.7%,4.4%,nt,nt
Cc1sc2ncn(CCn3cnc4sc(C)c(C)c4c3=O)c(=O)c2c1C,-5.7%,5.7%,6.4%,?,-20.3,0.447µM*
CCCCN(C)C(=O)c1coc(=O)c2ccccc12,22.4µM*,2.2%,3.8%,-2.8%,-0.3,12.8%
Cc1noc(C)c1-c1nc(N2CCOCC2)c2ccccc2n1,25.1µM*,nt,-0.3%,?,nt,nt
CC(C)CCNC(=O)CCSCCC(=O)NCCC(C)C,0.8%,-4.3%,4.8%[10 µM],5.9%,16.7,2.7%
O=C(COC(=O)c1cnc(Cl)c(Cl)c1)NCc1ccc2c(c1)OCO2,-3.2%,-2.7%,-7.0%[1.9 µM],2.24µM*,7.7,7.4%
Nc1ccc(-c2cnc[nH]2)cc1[N+](=O)[O-],nt,0.1%,-7.6%[10 µM],nt,nt,-7.2%[9.22 µM]
CCCCC/C=C\C[C@@H](O)/C=C/C=C/C=C/[C@@H](O)CCCC(=O)O,-6.1%,3.6%,-20.0%,4.0%,nt,nt
COc1ccc(N/C=C/C(=C(C#N)C#N)N(C)C)cc1,nt,1.8%,-1.5%[10 µM],6.1%,nt,-14.4%[9.22 µM]
O=C(Nc1n[nH]c(C(F)(F)F)n1)C1CC1,nt,-14.3%,-6.2%,-0.4%,nt,10.4%[9.22 µM]
COc1ncc2nc(-c3ccccc3)c(=O)n(C)c2n1,nt,nt,-8.5%,?,nt,nt
COc1ccc(CCN2C(=O)CC(Cc3ccccc3)C2=O)cc1OC (configuration not stated),nt,3.6%,22.5%[10 µM],nt,nt,8.7%[9.22 µM]
CCCCCCCCCCCCCCC(F)C(=O)O (configuration not stated),-5.5%,3.7%,-16.9%,-0.8%,nt,nt
O=C(Cn1ncc2c1-c1ccccc1OC2)N(Cc1ccco1)C1CCCCC1,-3.1%,0.2%,3.3%,4.9%,21.9,28.3%
O=c1[nH]c(CSc2nc3ccccc3[nH]2)nc2c1cnn2-c1ccccc1,-10.4%,-5.0%,12.2%[10 µM],-1.5%,-2.0,-1.9%
CC(=O)c1c(O)cccc1O,nt,9.4%,nt,nt,nt,nt
C=C(CC(=O)O)C(=O)O (tested in a mixture with another compound),-12.1%,nt,-13.1%[10 µM],-1.7%[13.5 µM],nt,nt
COc1ccccc1-c1nnc(SCC(=O)Nc2ccc(Cl)cc2Cl)o1,-12.4%,1.4%,-13.6%,-11.4%,-21.6,?
